Data taken from PubChem BioAssay (Tox21).
Several values for one entry are separate records, joined by “and”; a condition that tells them apart may be missing. Identical values can stand only once. Results filed as inconclusive are left out. Where a call stands in place of a potency, no number is given. A structure can be active in one record and inactive in another. Activity calls are given as the source filed them. Unless noted, the call rests on the fitted dose curve; in most records, active means well fitted curve in the direction sought with a large enough effect in the repeat runs; inconclusive means weak or mixed curves; inactive means no such curve, though single readings can be large; an effect the other way counts as inactive or inconclusive.

Columns and labels:
[1] = qHTS assay to identify aromatase inhibitors - cell viability counter screen (AID 743084);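 further: cells stimulated with testosterone during compound exposure; nearly all actives have a fitted effect of over 55% in size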; further: potency means the concentration at half of the fitted maximal effect
[2] = target: Aryl hydrocarbon receptor (Homo sapiens) (UniProt P35869); assay: qHTS assay to identify small molecule that activate the aryl hydrocarbon receptor (AhR) signaling pathway (AID 743085); further: nearly all actives have a fitted effect of over 15% in size; further: potency means the concentration at half of the fitted maximal effect;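 on activation: HG2L7.5c1 human HepG2 liver cells with stably integrated DRE-driven firefly reporter; series mostly up to about 70 µM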
Aryl hydrocarbon receptor (Homo sapiens), sequence (P35869 whole entry, looked up): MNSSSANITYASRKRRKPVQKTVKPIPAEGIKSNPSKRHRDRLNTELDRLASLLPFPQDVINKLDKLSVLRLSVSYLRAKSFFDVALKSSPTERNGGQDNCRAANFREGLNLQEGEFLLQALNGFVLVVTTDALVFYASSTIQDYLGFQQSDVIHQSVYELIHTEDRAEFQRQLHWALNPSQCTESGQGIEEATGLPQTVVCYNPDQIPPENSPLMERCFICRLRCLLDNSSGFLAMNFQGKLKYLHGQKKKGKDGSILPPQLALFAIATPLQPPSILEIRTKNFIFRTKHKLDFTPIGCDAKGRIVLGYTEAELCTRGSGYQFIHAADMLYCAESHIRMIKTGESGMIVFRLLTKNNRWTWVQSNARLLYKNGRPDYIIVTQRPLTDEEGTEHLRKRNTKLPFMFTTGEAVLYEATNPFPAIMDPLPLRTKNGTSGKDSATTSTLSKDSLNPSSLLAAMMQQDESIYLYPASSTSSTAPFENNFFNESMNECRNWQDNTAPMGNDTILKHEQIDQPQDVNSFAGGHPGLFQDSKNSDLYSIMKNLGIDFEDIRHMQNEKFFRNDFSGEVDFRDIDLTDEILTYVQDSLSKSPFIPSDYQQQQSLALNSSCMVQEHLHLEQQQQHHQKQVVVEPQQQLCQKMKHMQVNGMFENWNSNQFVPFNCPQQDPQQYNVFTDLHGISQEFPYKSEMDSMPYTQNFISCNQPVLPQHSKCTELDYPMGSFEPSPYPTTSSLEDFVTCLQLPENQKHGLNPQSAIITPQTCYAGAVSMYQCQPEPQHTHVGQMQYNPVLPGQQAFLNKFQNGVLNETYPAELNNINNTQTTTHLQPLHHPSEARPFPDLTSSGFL
Outline: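 HepG2 cells (HG2L7.5c1) stably carrying a firefly luciferase reporter driven by 20 dioxin responsive elements were exposed to compound for 24 h at 37C after a 5 h settling period; luminescence rise (ONE-Glo) indicated activation.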

[3] = target: Peroxisome proliferator-activated receptor gamma (Homo sapiens) (UniProt P37231); assay: qHTS assay to identify small molecule agonists of the peroxisome proliferator-activated receptor gamma (PPARg) signaling pathway (AID 743094; active means well fitted activation curve with a large enough effect in the signal ratio in the repeat runs, not every such curve was filed as active; the % refers to the signal ratio; further: potency means the concentration at half of the fitted maximal effect)
Peroxisome proliferator-activated receptor gamma (Homo sapiens), sequence (P37231 whole entry, looked up): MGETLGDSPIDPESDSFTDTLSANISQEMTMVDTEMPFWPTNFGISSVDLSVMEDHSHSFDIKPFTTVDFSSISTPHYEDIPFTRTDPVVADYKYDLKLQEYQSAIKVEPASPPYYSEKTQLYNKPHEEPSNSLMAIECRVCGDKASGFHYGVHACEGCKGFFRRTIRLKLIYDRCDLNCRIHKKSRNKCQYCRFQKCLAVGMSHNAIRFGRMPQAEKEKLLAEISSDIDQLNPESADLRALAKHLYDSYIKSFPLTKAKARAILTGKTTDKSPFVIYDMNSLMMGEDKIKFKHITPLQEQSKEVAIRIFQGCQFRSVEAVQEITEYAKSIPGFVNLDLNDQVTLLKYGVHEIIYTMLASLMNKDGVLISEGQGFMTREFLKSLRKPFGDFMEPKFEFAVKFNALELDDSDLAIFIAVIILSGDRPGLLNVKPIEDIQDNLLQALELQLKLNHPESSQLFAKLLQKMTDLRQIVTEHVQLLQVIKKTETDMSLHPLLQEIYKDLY
Outline: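 Agonist activity was taken from a beta-lactamase reporter (FRET substrate, 1 h at room temperature) in HEK293H cells carrying a PPARg UAS-bla construct. Compounds in DMSO were incubated 17 h at 37C after a 5 h cell pre-incubation.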

[4] = target: Peroxisome proliferator-activated receptor gamma (Homo sapiens) (UniProt P37231); assay: qHTS assay to identify small molecule antagonists of the peroxisome proliferator-activated receptor gamma (PPARg) signaling pathway (AID 743191; calls by dose curve; further: series mostly up to about 63 µM; nearly all actives have a fitted effect of over 30% in size)
Outline: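 GeneBLAzer PPARg UAS-bla HEK293H cells carrying a UAS-driven beta-lactamase reporter were plated at 3000 cells/well, preincubated 5 h at 37C, then given compound for 17 h at 37C; LiveBLAzer B/G FRET substrate was read after 1 h at room temperature.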

[5] = qHTS assay to identify small molecule antagonists of the peroxisome proliferator-activated receptor gamma (PPARg) signaling pathway - cell viability counter screen (AID 743194); further: nearly all actives have a fitted effect of over 55% in size; further: potency means the concentration at half of the fitted maximal effect
Outline: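 PPARg-UAS-bla HEK293H cells were plated, rested 5 h at 37 C, then treated with compounds plus rosiglitazone (50 nM final) for 17 h at 37 C; viability was then read by CellTiter-Glo luminescence after 30 min at room temperature.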

[6] = qHTS assay for small molecule agonists of the antioxidant response element (ARE) signaling pathway - cell viability counter screen (AID 743203; calls by dose curve; further: nearly all actives have a fitted effect of over 55% in size; further: potency means the concentration at half of the fitted maximal effect)
Outline: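 Viability counter screen: CellTiter-Glo luminescence, read after 30 min at room temperature, in ARE-bla HepG2 wells. Compound exposure lasted 16 h at 37C/5% CO2, following a 5 h pre-incubation of the cells after plating.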

[7] = qHTS assay for small molecule activators of the heat shock response signaling pathway - cell viability counter screen (AID 743209); further: nearly all actives have a fitted effect of over 50% in size; further: potency means the concentration at half of the fitted maximal effect
Outline: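 Cytotoxicity counter screen run in the same wells as the heat-shock bla reporter assay: HeLa HSE-bla cells, 5 h compound exposure at 37 C, viability read by CellTiter-Glo luminescence.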

[8] = qHTS assay for small molecule activators of the heat shock response signaling pathway (AID 743210; active means well fitted activation curve with a large enough effect in the signal ratio in the repeat runs, with a control signal flat, not every such curve was filed as active; the % refers to the signal ratio;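 further: HeLa cells with beta-lactamase reporter driven by heat shock elements; series mostly up to about 63 µM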)
Outline: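 Activation of heat shock element-controlled beta-lactamase expression is measured in HeLa cells by LiveBLAzer FRET fluorescence, with compound exposure lasting 5 h at 37 C and substrate loading 2.5 h at room temperature.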

[9] = qHTS assay to identify small molecule agonists of the peroxisome proliferator-activated receptor delta (PPARd) signaling pathway - cell viability counter screen (AID 743211); further: nearly all actives have a fitted effect of over 55% in size; further: potency means the concentration at half of the fitted maximal effect
Outline: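 PPARd-bla HEK293H cells (UAS-beta-lactamase reporter) were treated with compounds for 17 h at 37 C. Viability was then read in the same wells by CellTiter-Glo luminescence after 30 min at room temperature.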

[10] = target: Peroxisome proliferator-activated receptor delta (Homo sapiens) (UniProt Q03181); assay: qHTS assay to identify small molecule agonists of the peroxisome proliferator-activated receptor delta (PPARd) signaling pathway (AID 743212; calls by dose curve)
Peroxisome proliferator-activated receptor delta (Homo sapiens), sequence (Q03181 whole entry, looked up): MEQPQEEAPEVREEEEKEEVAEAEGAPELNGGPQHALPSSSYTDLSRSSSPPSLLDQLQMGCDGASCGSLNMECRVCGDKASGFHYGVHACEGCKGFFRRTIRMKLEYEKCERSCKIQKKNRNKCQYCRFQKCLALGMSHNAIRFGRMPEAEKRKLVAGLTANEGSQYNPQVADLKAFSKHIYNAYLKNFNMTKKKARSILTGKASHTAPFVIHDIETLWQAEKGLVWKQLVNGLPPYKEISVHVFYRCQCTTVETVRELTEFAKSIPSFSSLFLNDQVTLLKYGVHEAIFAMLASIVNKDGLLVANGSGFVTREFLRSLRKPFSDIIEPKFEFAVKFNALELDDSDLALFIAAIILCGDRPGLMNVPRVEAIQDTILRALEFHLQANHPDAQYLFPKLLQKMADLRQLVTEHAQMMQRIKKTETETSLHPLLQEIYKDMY
Outline: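 Cells expressing a UAS-driven beta-lactamase reporter (PPARd-bla HEK293H) were given test compounds after a 5 h settle and kept at 37 C. Reporter activity was then measured as FRET fluorescence using LiveBLAzer B/G substrate.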

[11] = qHTS assay to identify small molecule antagonists of the peroxisome proliferator-activated receptor delta (PPARd) signaling pathway - cell viability counter screen (AID 743213); further: nearly all actives have a fitted effect of over 50% in size; further: potency means the concentration at half of the fitted maximal effect
Outline: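 PPARd-bla HEK293H cells were treated with compounds plus agonist L165041 (300 nM final) for 17 h at 37 C. Viability was then read in the same wells by CellTiter-Glo luminescence after 30 min at room temperature.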

[12] = target: Peroxisome proliferator-activated receptor delta (Homo sapiens) (UniProt Q03181); assay: qHTS assay to identify small molecule antagonists of the peroxisome proliferator-activated receptor delta (PPARd) signaling pathway (AID 743215; active means well fitted inhibition curve with a large enough effect in the signal ratio in the repeat runs, not every such curve was filed as active; the % refers to the signal ratio;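 further: cells stimulated with agonist L165041 at 300 nM final during compound exposure; series mostly up to about 62 µM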)
Outline: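 Agonist L165041 (300 nM final) added with compound to PPARd-bla HEK293H UAS-bla reporter cells; 17 h incubation at 37 C. Read-out: LiveBLAzer FRET substrate, 2 h at room temperature, fluorescence intensity.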

[13] = qHTS assay to identify small molecule agonists of the farnesoid-X-receptor (FXR) signaling pathway - cell viability counter screen (AID 743218); further: nearly all actives have a fitted effect of over 45% in size; further: potency means the concentration at half of the fitted maximal effect
Outline: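 Viability counter screen in the same wells: CellTiter-Glo luminescence, 30 min room-temperature incubation, measured after the beta-lactamase read. Cells were GeneBLAzer FXR-UAS-bla HEK 293T, compound-treated 16 h at 37C.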

[14] = qHTS assay to identify small molecule antagonists of the farnesoid-X-receptor (FXR) signaling pathway - cell viability counter screen (AID 743221; active means well fitted cell-killing curve with a large enough effect in the repeat runs, not every such curve was filed as active; further: nearly all actives have a fitted effect of over 50% in size; further: potency means the concentration at half of the fitted maximal effect)
Outline: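 FXR-UAS-bla HEK 293T cells were treated with test compounds plus chenodeoxycholic acid (50 uM final) for 16 h at 37 C. Cell viability in the same wells was then read as CellTiter-Glo luminescence after 30 min at room temperature.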

[15] = target: Vitamin D3 receptor (Homo sapiens) (UniProt P11473); assay: qHTS assay to identify small molecule agonists of the vitamin D receptor (VDR) signaling pathway (AID 743222; calls by dose curve)
Vitamin D3 receptor (Homo sapiens), sequence (P11473 whole entry, looked up): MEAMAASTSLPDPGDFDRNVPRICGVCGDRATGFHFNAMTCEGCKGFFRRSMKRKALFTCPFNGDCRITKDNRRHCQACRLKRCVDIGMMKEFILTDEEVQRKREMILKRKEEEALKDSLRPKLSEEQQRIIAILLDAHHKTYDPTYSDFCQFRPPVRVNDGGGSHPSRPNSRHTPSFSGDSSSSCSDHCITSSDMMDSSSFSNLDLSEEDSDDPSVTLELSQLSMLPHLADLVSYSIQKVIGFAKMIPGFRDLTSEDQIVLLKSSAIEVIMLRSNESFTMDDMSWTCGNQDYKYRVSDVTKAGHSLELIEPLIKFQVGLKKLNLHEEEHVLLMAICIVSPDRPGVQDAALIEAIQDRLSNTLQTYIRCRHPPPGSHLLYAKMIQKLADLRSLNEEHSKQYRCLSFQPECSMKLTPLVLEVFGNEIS
Outline: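 Agonist mode, beta-lactamase reporter: fluorescence from LiveBLAzer B/G FRET substrate (2 h, room temperature) read after 16 h compound treatment at 37 C of VDR-bla cells, which were pre-incubated 4 h after seeding.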

[16] = target: Vitamin D3 receptor (Homo sapiens) (UniProt P11473); assay: qHTS assay to identify small molecule antagonists of the vitamin D receptor (VDR) signaling pathway (AID 743223; active means well fitted inhibition curve with a large enough effect in the signal ratio in the repeat runs, not every such curve was filed as active; the % refers to the signal ratio)
Outline: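 VDR-bla cells were plated, incubated 4 h at 37C, then given compound and 1alpha,25-dihydroxyvitamin D3 (3 nM final). After 16 h at 37C, LiveBLAzer B/G FRET substrate was added for 2 h at room temperature and fluorescence read.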

[17] = qHTS assay to identify small molecule that activate the aryl hydrocarbon receptor (AhR) signaling pathway - cell viability counter screen (AID 743086); further: nearly all actives have a fitted effect of over 45% in size; further: potency means the concentration at half of the fitted maximal effect
Outline: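 HepG2-AhR-luc (HG2L7.5c1) cells, 4000/well, were preincubated 5 h at 37C, exposed to compound in qHTS format for 24 hr at 37C, then given CellTiter-Fluor for 30 min; viability was read as fluorescence in the reporter wells.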

[18] = target: Bile acid receptor (Homo sapiens) (UniProt Q96RI1); assay: qHTS assay to identify small molecule antagonists of the farnesoid-X-receptor (FXR) signaling pathway (AID 743217; active means well fitted inhibition curve with a large enough effect in the signal ratio in the repeat runs, not every such curve was filed as active; the % refers to the signal ratio)
Bile acid receptor (Homo sapiens), sequence (Q96RI1 whole entry, looked up): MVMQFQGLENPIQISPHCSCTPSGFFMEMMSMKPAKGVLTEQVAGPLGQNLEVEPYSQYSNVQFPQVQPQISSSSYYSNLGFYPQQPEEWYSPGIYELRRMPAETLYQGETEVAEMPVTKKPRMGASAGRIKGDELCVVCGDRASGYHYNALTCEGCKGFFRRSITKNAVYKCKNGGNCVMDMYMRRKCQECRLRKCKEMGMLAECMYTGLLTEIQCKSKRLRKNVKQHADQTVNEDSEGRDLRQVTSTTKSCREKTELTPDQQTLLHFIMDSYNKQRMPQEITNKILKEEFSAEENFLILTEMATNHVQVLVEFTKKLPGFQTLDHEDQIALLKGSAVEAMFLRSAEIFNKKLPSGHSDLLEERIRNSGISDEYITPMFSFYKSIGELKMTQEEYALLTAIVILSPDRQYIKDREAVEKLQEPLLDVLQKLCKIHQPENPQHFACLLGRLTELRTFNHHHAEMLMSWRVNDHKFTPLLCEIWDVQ
Outline: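 Antagonist mode: chenodeoxycholic acid at 50 uM final stimulates a UAS-driven beta-lactamase reporter in HEK 293T FXR-bla cells during 16 h, 37C compound exposure. Read-out is FRET substrate fluorescence after 2 h at room temperature.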

[19] = target: Bile acid receptor (Homo sapiens) (UniProt Q96RI1); assay: qHTS assay to identify small molecule agonists of the farnesoid-X-receptor (FXR) signaling pathway (AID 743220; active means well fitted activation curve with a large enough effect in the signal ratio in the repeat runs, not every such curve was filed as active; the % refers to the signal ratio)
Outline: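 FXR-UAS-bla HEK 293T cells carrying a UAS-driven beta-lactamase reporter were plated for 5 h at 37C/5% CO2, then exposed to DMSO-dissolved Tox21 10K compounds for 16 h at 37C. A LiveBLAzer B/G FRET substrate was loaded for 2 h at room temperature before fluorescence reading.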

[20] = qHTS assay for small molecule agonists of the antioxidant response element (ARE) signaling pathway (AID 743202; active means well fitted activation curve with a large enough effect in the signal ratio in the repeat runs, not every such curve was filed as active; the % refers to the signal ratio; further: potency means the concentration at half of the fitted maximal effect)
Outline: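 Steps: seed ARE-bla HepG2 cells (2,000/well); incubate 5 h at 37 C; add compounds by pin tool; incubate 16 h at 37 C; add FRET substrate; read fluorescence after 2 h at RT.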

SMILES: Cc1ccc2c(n1)Oc1ccc(C(C)C(=O)OCC(=O)N(C)C)cc1C2 (stereo not drawn)
- Potency [1]: inactive
- Potency [2]: 11.9 µM (active)
- Potency [3]: inactive
- Potency [4]: inactive
- Potency [5]: inactive
- Potency [6]: inactive
- Potency [7]: inactive
- Potency [8]: inactive
- Potency [9]: inactive
- outcome [10]: inactive
- Potency [11]: inactive
- Potency [12]: inactive
- Potency [13]: inactive
- Potency [14]: inactive
- outcome [15]: inactive
- outcome [16]: inactive

SMILES: O=P(O)(O)O
- Potency [1]: inactive
- Potency [2]: inactive
- Potency [17]: inactive
- Potency [6]: inactive
- Potency [7]: inactive
- Potency [9]: inactive
- Potency [11]: inactive
- Potency [18]: inactive
- Potency [13]: inactive
- outcome [19]: inactive
- Potency [14]: inactive
- outcome [15]: inactive
- outcome [16]: inactive

SMILES: C[C@]12CCC(=O)C=C1CC[C@@H]1[C@@H]2C(=O)C[C@@]2(C)[C@H]1CC[C@]2(O)C(=O)CO
- Potency [1]: inactive
- Potency [2]: inactive
- Potency [17]: inactive
- Potency [20]: inactive
- Potency [6]: inactive
- Potency [7]: inactive
- Potency [9]: inactive
- outcome [10]: inactive
- Potency [11]: 49 µM (active) and inactive
- Potency [13]: inactive
- Potency [14]: inactive

SMILES: CCCCC/C=C/C=C/C=O
- Potency [1]: inactive
- Potency [2]: inactive
- Potency [17]: inactive
- Potency [5]: 38.6 µM (active) and 38.9 µM (active)
- Potency [6]: inactive
- Potency [7]: inactive
- Potency [9]: inactive
- outcome [10]: inactive
- Potency [11]: inactive
- Potency [18]: inactive
- Potency [13]: inactive
- outcome [19]: inactive
- Potency [14]: inactive
- outcome [15]: inactive

SMILES: C#C[C@]1(O)CC[C@H]2[C@@H]3CCC4=Cc5oncc5C[C@]4(C)[C@H]3CC[C@@]21C
- Potency [1]: inactive
- Potency [2]: inactive
- Potency [17]: inactive
- Potency [3]: inactive
- Potency [11]: inactive

SMILES: CC(=O)O[C@]1(C(C)=O)CC[C@H]2[C@@H]3C=C(Cl)C4=CC(=O)[C@@H]5C[C@@H]5[C@]4(C)[C@H]3CC[C@@]21C
- Potency [1]: inactive
- Potency [2]: inactive
- Potency [17]: inactive
- Potency [3]: inactive
- Potency [20]: 30.6 µM (active)
- Potency [6]: inactive
- Potency [7]: inactive
- Potency [8]: inactive
- Potency [9]: inactive
- outcome [10]: inactive
- Potency [11]: inactive
- Potency [12]: inactive
- Potency [13]: inactive
- Potency [14]: inactive
- outcome [16]: inactive

SMILES: O=C(c1ccc(OCCN2CCCCC2)cc1)c1c(-c2ccc(O)cc2)sc2cc(O)ccc12
- Potency [1]: 29.8 µM (active) and 34.4 µM (active)
- Potency [2]: inactive
- Potency [17]: 21.1 µM (active) and 21.7 µM (active) and 19.3 µM (active)
- Potency [5]: 55 µM (active) and 15.5 µM (active) and 26.6 µM (active)
- Potency [6]: 61.2 µM (active) and 17.2 µM (active) and 29.8 µM (active)
- Potency [7]: inactive
- Potency [8]: inactive
- Potency [9]: 38.9 µM (active) and 12.3 µM (active) and 26.6 µM (active)
- Potency [11]: 24.6 µM (active) and 8.71 µM (active) and 26.6 µM (active)
- Potency [13]: 49 µM (active) and 12.3 µM (active) and 23.7 µM (active)
- Potency [14]: 55 µM (active)

SMILES: OC1CCCCCCCCCCC1
- Potency [1]: inactive
- Potency [2]: inactive
- Potency [3]: inactive
- Potency [4]: inactive
- Potency [20]: inactive
- Potency [6]: inactive
- Potency [7]: inactive
- Potency [8]: inactive
- Potency [9]: inactive
- outcome [10]: inactive
- Potency [11]: inactive
- Potency [13]: inactive
- Potency [14]: inactive

SMILES: CC(C)OB(OC(C)C)OC(C)C
- Potency [1]: inactive
- Potency [2]: inactive
- Potency [3]: inactive
- Potency [4]: inactive
- Potency [5]: inactive
- Potency [20]: inactive
- Potency [6]: inactive
- Potency [7]: inactive
- Potency [8]: inactive
- Potency [9]: inactive
- Potency [11]: inactive
- Potency [18]: inactive
- Potency [13]: inactive
- outcome [19]: inactive
- Potency [14]: inactive
- outcome [15]: inactive
- outcome [16]: inactive

SMILES: Nc1ccccc1N
- Potency [1]: inactive
- Potency [2]: 27.9 µM (active) and 19.8 µM (active)
- Potency [17]: 19.8 µM (active)
- Potency [3]: inactive
- Potency [20]: 0.788 µM (active)
- Potency [6]: inactive
- Potency [7]: inactive
- Potency [9]: inactive
- outcome [10]: inactive
- Potency [11]: inactive
- Potency [12]: inactive
- Potency [14]: inactive
- outcome [15]: inactive

SMILES: O=CCCCC=O
- Potency [1]: inactive
- Potency [17]: inactive
- Potency [3]: inactive and 53 µM (active)
- Potency [5]: inactive
- Potency [6]: inactive
- Potency [7]: 47.2 µM (active) and inactive
- Potency [9]: inactive
- outcome [10]: inactive
- Potency [11]: inactive
- Potency [18]: inactive
- Potency [13]: inactive
- outcome [19]: inactive
- Potency [14]: inactive
- outcome [15]: inactive
- outcome [16]: inactive

SMILES: Cc1cc2nc3c(=O)[nH]c(=O)nc-3n(C[C@H](O)[C@H](O)[C@H](O)CO)c2cc1C
- Potency [6]: inactive
- Potency [7]: inactive
- Potency [8]: inactive
- Potency [9]: inactive
- outcome [10]: inactive
- Potency [11]: inactive
- Potency [18]: inactive
- Potency [13]: inactive
- outcome [19]: inactive
- Potency [14]: inactive
